Measurements taken from PubChem BioAssay (EPA / NIEHS).
Records with an inconclusive call do not appear. Calls of active or inactive are those of the source. How the source made its calls, unless noted: active means hit-call score of the fitted dose curve at least 0.9, where 1 is the maximum; inconclusive means response in the unintended direction; inactive means score below 0.9.

Key:
[1] = biological target: Retinoic acid receptor alpha (Homo sapiens) (UniProt P10276); test: NVS_NR_hRARa_Agonist: NovaScreen (NVS) Nuclear Receptor Binding Assay for human Retinoic Acid Alpha Receptor Agonism (RAR) (AID 2283361)
Method in brief: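 Compounds screened at 25 uM, duplicate, then in concentration series if active. Detection: TR-FRET gain of signal versus DMSO after 2 h with cell-free extracted RARα.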

[2] = system: guinea pig Dopamine Transporter (DAT), gene 100714898; test: NVS_TR_gDAT: NovaScreen (NVS) Transporter Assay for guinea pig Dopamine Transporter (DAT) (AID 2283369);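 further: active compounds lower bound radioligand signal relative to DMSO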
Method in brief: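 Primary pass: duplicate wells at 25 uM, threshold e.g. 30% inhibition. Follow-up: singleton concentration-response, highest 50 uM. Radioligand binding on guinea pig striatal membranes, 2 h, filtration scintillation detection.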

[3] = biological target: Peroxisome proliferator-activated receptor gamma (Homo sapiens) (UniProt P37231); test: NVS_NR_hPPARg: NovaScreen (NVS) Nuclear Receptor Binding Assay for human Peroxisome Proliferator-activated Receptor gamma (PPARg) (AID 2283370)
Method in brief: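 Extracted receptor protein, cell-free; compound incubated 2 h then fluorescence polarization read. Baseline: DMSO. Actives from 25 uM duplicate screen re-run across concentrations.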

[4] = biological target: human Norepinephrine Transporter (NET), SLC6A2 (gene 6530) (UniProt P23975); test: NVS_TR_hNET: NovaScreen (NVS) Transporter Assay for human Norepinephrine Transporter (NET) (AID 2283377);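 further: cell-free membrane protein extracted from CHO cells expressing human NET; displacement of radioligand from human NET seen as loss of scintillation signal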
Method in brief: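 In this cell-free binding screen, chemicals at 25 uM (duplicate) compete with a radioligand for CHO-derived human NET over 1 hour, with filter-based radiodetection.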

[5] = biological target: Agonist Androgen Response Element (ARE), AR (gene 367) (UniProt P10275); test: OT_AR_ARELUC_AG_1440: Odyssey Thera (OT) 24-hour CHO-K1 Luciferase Assay for Agonist Androgen Response Element (ARE) (AID 2283379)
Method in brief: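 Luminescence increase above DMSO, read after a 24 h compound treatment of CHO-K1 cells expressing an androgen response element luciferase reporter, gives the single primary endpoint; concentration-response fitting used the positive direction.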

[6] = biological target: Estrogen receptor (Homo sapiens) (UniProt P03372); test: OT_ERa_GFPERaERE_0480: Odyssey Thera (OT) 8-hour HeLa Transcription Induction Assay for Estrogen Receptor (AID 2283381; active means hit-call score of the fitted dose curve at least 0.9, where 1 is the maximum; inactive means score below 0.9)
Method in brief: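 An 8 h HeLa transcription-induction format with a GFP reporter under ERE control, read by fluorescence microscopy; single endpoint fitted positively with DMSO as baseline.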

[7] = biological target: Estrogen receptor (Homo sapiens) (UniProt P03372); test: OT_ERa_GFPERaERE_0120: Odyssey Thera (OT) 2-hour HeLa Transcription Induction Assay for Estrogen Receptor (AID 2283382)
Method in brief: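 Two-hour compound treatment of HeLa cells preceded microscopy imaging of an inducible fluorescent reporter. Image-based quantification gave one endpoint, analysed for signal increase relative to DMSO controls.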

[8] = biological target: Bile acid receptor (Homo sapiens) (UniProt Q96RI1); test: OT_FXR_FXRSRC1_0480: Odyssey Thera (OT) 8-hour HEK293T Protein-Complementation Assay for Farnesoid X receptor/SRC-1 Co-activator (AID 2283383)
Method in brief: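 Readings were taken 8 h after dosing HEK293T cells in a split-reporter complementation format pairing FXR with SRC-1. Increased fluorescence relative to DMSO-treated wells defined activity.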

[9] = biological target: Bile acid receptor (Homo sapiens) (UniProt Q96RI1); test: OT_FXR_FXRSRC1_1440: Odyssey Thera (OT) 24-hour HEK293T Protein-Complementation Assay for Farnesoid X receptor/SRC-1 Co-activator (AID 2283384)
Method in brief: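 Single endpoint, analysed for increased fluorescence against DMSO controls. HEK293T cells carrying FXR and SRC-1 linked to complementary reporter halves were exposed to chemicals for 24 h before reading.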

[10] = biological target: Estrogen receptor beta (Homo sapiens) (UniProt Q92731); test: OT_ER_ERbERb_1440: Odyssey Thera (OT) 24-hour HEK293T Protein-Complementation Assay for Estrogen Receptor-beta/-beta Homodimer (AID 2283380);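 further: fluorescence gain from ER beta LBD homodimer complementation read by laser scanning cytometry; scored as signal increase over DMSO baseline for both agonists and antagonists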
Method in brief: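 HEK293T cells stably expressing human ER-beta LBD (aa 310-547) PCA homodimer pair, dosed 24 h; formaldehyde-fixed, Draq5-stained. Readout: increase in nuclear (agonist) or nuclear plus cytoplasmic (antagonist) fluorescence intensity versus DMSO, gain-of-signal fitting.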

[11] = biological target: guinea pig Sigma Receptor, Non-selective Binding, SIGMAR1 (gene 100135589) (UniProt Q60492); test: NVS_OR_gSIGMA_NonSelective: NovaScreen (NVS) Nuclear Receptor Binding Assay for guinea pig Sigma Receptor, Non-selective Binding (AID 2283367)
Method in brief: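 Test chemicals were screened in duplicate at 25 uM, then in concentration series if active, against radioligand binding to guinea pig brain membranes; filtration and scintillation counting at 1 h measured remaining bound ligand.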

[12] = biological target: rat Serotonin Transporter (SERT), Slc6a4 (gene 25553) (UniProt P31652); test: NVS_TR_rSERT: NovaScreen (NVS) Transporter Assay for rat Serotonin Transporter (SERT) (AID 2283375)
Method in brief: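 Using rat forebrain membrane SERT, test chemicals compete with a radioligand for 1 hour, and bound counts are taken by filter-based scintillation. Screening starts at 25 uM in duplicate, followed by concentration series for actives.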

[13] = biological target: Nuclear receptor subfamily 1 group I member 2 (Homo sapiens) (UniProt O75469); test: NVS_NR_hPXR: NovaScreen (NVS) Nuclear Receptor Binding Assay for human Pregnane X Receptor (PXR) (AID 2283365);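 further: a drop in FRET signal versus DMSO baseline means the compound binds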
Method in brief: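 Read-out: TR-FRET, human PXR, 2 h post-dosing, cell-free. Loss of signal vs DMSO taken as binding activity; 25 uM primary, concentration series secondary.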

[14] = biological target: human Thyroid Receptor Alpha (TRa), THRA (gene 7067) (UniProt P10827); test: NVS_NR_hTRa_Antagonist: NovaScreen (NVS) Nuclear Receptor Binding Assay for human Thyroid Receptor Alpha Antagonism (TRa) (AID 2283362);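 further: activity is loss of signal relative to DMSO baseline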
Method in brief: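 In this biochemical format, receptor protein is dosed with chemical and read after 1 hour via AlphaLISA. Decreases from the DMSO baseline indicate antagonist activity; screening used 25 uM in duplicate before concentration-response confirmation.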

[15] = biological target: mouse Estrogen Receptor alpha (Era), Esr1 (gene 13982) (UniProt P19785); test: NVS_NR_mERa: NovaScreen (NVS) Nuclear Receptor Binding Assay for mouse Estrogen Receptor alpha (Era) (AID 2283378);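 further: hit means loss of bound radioligand signal relative to DMSO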
Method in brief: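 Measurements come from scintillation counting after filtration, taken 18 hours after chemicals were added to a cell-free mouse Era preparation with radioligand. Screening was duplicate at 25 uM, with concurrent positive and negative controls and confirmatory concentration series for actives.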

Measured: AC50

Chain of Bile acid receptor (Homo sapiens) (Q96RI1 whole entry, looked up): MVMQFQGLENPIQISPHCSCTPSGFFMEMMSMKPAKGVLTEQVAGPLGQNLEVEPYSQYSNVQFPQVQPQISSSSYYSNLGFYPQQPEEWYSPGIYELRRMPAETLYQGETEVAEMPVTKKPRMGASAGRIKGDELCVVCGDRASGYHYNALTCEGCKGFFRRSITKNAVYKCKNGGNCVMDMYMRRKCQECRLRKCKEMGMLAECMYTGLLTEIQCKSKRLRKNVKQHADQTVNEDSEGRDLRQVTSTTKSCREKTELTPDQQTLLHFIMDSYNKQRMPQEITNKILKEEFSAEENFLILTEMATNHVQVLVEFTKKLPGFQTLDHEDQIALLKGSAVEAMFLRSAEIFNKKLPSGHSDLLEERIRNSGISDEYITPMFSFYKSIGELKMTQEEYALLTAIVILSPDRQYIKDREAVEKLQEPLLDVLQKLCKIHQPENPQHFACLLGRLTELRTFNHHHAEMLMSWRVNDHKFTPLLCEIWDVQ
Chain of Peroxisome proliferator-activated receptor gamma (Homo sapiens) (P37231 whole entry, looked up): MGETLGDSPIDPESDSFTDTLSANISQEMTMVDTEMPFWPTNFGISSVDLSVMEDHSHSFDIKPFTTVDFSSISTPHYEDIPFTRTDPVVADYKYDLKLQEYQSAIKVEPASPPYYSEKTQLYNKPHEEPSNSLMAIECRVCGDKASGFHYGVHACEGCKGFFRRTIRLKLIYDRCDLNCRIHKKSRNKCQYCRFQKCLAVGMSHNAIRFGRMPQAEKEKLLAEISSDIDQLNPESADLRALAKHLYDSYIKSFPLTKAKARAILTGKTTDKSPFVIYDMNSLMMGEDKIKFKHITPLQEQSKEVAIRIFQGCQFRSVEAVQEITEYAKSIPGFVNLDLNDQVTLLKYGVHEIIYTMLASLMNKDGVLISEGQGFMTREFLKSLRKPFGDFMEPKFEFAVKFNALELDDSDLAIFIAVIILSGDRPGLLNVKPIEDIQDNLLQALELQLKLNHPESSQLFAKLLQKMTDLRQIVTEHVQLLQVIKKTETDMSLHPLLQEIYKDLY
Chain of mouse Estrogen Receptor alpha (Era), Esr1 (gene 13982) (P19785 whole entry, looked up): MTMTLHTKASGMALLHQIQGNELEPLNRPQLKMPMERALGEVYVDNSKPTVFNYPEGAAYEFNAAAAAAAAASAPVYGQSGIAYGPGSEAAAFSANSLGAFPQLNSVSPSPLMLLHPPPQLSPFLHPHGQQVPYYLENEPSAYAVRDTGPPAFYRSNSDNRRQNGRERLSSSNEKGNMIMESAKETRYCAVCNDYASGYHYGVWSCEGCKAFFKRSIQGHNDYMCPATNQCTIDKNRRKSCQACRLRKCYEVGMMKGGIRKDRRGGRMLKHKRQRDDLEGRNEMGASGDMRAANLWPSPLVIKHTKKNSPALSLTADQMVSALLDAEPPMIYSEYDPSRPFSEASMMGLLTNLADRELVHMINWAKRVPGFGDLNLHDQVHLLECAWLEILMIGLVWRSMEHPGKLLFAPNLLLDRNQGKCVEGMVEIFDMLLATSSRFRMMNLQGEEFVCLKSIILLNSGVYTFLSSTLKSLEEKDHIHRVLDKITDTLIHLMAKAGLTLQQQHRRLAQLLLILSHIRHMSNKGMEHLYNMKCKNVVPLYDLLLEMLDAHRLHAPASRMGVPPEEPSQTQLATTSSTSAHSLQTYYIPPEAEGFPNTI
Chain of Estrogen receptor (Homo sapiens) (P03372 whole entry, looked up): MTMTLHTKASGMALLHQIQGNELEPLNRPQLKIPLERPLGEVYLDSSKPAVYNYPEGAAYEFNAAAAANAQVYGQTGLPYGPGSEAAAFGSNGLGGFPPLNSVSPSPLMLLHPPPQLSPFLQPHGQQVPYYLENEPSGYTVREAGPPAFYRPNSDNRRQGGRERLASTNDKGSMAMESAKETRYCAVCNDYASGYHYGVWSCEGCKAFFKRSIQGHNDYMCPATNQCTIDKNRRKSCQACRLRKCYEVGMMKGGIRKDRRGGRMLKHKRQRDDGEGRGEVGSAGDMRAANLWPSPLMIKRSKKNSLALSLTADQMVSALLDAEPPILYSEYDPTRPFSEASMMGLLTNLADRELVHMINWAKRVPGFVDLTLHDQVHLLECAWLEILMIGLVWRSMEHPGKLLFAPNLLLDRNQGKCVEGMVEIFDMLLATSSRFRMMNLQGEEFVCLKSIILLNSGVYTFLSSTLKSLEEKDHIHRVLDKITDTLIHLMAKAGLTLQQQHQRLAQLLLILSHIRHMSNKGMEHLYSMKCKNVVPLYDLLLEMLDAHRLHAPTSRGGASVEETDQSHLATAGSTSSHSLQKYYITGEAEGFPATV
Chain of Agonist Androgen Response Element (ARE), AR (gene 367) (P10275 whole entry, looked up): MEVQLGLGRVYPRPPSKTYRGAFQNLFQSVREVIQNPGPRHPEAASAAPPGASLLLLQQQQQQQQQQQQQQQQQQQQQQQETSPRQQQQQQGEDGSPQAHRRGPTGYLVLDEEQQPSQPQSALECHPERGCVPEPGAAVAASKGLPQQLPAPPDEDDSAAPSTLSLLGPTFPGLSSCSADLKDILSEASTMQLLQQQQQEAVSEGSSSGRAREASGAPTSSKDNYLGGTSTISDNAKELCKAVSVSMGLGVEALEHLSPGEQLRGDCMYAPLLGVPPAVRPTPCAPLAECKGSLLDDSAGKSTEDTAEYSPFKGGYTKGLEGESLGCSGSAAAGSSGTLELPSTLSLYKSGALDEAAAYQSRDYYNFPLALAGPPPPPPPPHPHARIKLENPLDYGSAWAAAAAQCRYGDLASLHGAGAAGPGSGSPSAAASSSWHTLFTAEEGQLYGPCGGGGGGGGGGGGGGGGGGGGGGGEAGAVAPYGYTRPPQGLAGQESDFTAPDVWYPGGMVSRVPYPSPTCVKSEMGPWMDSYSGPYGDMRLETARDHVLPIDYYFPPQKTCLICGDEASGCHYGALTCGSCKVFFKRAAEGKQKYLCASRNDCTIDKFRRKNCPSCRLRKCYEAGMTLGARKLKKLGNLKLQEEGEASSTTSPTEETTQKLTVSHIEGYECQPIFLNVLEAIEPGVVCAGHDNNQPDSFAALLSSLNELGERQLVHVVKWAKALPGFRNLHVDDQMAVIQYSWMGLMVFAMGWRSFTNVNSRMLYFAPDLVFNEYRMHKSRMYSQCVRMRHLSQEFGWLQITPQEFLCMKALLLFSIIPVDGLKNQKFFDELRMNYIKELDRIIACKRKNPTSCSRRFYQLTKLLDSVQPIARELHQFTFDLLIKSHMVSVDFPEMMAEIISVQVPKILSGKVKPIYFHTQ
Chain of Estrogen receptor beta (Homo sapiens) (Q92731 whole entry, looked up, the tested form may be a part): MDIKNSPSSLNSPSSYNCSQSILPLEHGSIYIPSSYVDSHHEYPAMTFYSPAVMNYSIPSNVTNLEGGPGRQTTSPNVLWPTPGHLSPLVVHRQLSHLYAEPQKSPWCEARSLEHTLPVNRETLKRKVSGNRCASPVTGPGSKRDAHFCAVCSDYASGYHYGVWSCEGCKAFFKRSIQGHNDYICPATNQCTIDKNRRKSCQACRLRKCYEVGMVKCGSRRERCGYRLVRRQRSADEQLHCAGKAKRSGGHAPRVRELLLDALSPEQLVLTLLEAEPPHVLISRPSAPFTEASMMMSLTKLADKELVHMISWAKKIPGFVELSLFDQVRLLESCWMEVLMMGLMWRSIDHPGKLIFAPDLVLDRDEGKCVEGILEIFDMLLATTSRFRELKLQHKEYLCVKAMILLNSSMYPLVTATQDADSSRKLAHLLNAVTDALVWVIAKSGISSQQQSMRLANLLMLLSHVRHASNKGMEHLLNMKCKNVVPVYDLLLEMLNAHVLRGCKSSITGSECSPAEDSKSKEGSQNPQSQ
Chain of Nuclear receptor subfamily 1 group I member 2 (Homo sapiens) (O75469 whole entry, looked up): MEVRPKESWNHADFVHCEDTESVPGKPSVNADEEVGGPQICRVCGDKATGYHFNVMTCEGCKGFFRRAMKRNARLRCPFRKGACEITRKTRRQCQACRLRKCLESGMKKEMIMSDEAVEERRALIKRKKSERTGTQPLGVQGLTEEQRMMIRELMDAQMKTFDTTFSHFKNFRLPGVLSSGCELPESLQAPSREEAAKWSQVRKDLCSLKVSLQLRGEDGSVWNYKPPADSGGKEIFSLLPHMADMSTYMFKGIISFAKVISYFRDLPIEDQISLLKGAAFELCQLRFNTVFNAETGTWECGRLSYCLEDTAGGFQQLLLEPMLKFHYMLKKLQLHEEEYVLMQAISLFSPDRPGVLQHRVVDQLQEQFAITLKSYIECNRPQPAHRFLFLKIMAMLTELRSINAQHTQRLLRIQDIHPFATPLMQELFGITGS
Chain of guinea pig Sigma Receptor, Non-selective Binding, SIGMAR1 (gene 100135589) (Q60492 whole entry, looked up): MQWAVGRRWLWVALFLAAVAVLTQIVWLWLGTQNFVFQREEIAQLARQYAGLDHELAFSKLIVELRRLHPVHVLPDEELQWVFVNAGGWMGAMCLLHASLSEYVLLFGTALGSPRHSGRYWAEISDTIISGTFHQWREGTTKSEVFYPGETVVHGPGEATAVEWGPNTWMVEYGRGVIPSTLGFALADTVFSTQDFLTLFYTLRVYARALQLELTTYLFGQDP
Chain of human Norepinephrine Transporter (NET), SLC6A2 (gene 6530) (P23975 whole entry, looked up): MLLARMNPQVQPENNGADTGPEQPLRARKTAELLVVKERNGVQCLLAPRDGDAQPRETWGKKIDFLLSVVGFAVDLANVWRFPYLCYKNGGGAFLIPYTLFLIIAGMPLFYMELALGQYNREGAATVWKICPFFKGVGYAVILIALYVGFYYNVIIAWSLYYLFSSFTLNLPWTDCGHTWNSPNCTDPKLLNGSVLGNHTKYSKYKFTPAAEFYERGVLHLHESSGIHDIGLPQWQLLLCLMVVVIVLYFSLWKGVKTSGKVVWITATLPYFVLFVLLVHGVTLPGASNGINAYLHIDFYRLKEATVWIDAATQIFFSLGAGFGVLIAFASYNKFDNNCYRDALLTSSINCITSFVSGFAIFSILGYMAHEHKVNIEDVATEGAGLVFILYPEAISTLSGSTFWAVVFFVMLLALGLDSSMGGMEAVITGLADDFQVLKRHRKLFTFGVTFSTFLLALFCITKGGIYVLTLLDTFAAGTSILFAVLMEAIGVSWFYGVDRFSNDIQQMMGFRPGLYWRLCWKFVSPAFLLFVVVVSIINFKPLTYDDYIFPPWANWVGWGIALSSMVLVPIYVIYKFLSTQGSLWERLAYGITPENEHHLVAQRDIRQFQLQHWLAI

COc1cc(C(C)C)c2c(c1)S(=O)(=O)N(COc1cc(=O)n3cccc(OCCN4CCCCC4)c3n1)C2=O
active: [2] 4.1 µM | [3] 6.25 µM | [4] 4.47 µM | [6] 23.2 µM | [9] 19.3 µM
inactive: [1] | [5] | [7] | [8]

C[C@@H](Oc1ccc(CNC(=O)c2cccnc2Oc2ccc3c(c2)OCO3)c(F)c1)C(=O)O
active: [3] 13.6 µM
inactive: [10] | [6] | [7] | [8]

CCCCCCCCCC
inactive: [11] | [2] | [12] | [6] | [7] | [8] | [9]

OCC(CO)(CO)CO
inactive: [13] | [6] | [7]

OC[C@H]1O[C@@H]2O[C@H]3[C@H](O)[C@@H](O)[C@@H](O[C@H]4[C@H](O)[C@@H](O)[C@@H](O[C@H]5[C@H](O)[C@@H](O)[C@@H](O[C@H]6[C@H](O)[C@@H](O)[C@@H](O[C@H]7[C@H](O)[C@@H](O)[C@@H](O[C@H]1[C@H](O)[C@H]2O)O[C@@H]7CO)O[C@@H]6CO)O[C@@H]5CO)O[C@@H]4CO)O[C@@H]3CO
inactive: [14] | [6] | [7]
active: [15] 10.3 µM

OCc1ccccc1
inactive: [3] | [5] | [10] | [6] | [7]

CCOc1ccc2[nH]cc(C(=O)NCc3ccccc3)c(=O)c2n1
inactive: [3] | [10] | [6] | [7] | [8] | [9]

Cc1nc(-c2ccccn2)ncc1C(=O)Nn1cc(C)c2cc(F)ccc21
inactive: [13] | [5] | [10] | [6] | [7] | [9]

Nc1ccn([C@@H]2O[C@H](CO)[C@@H](O)[C@@H]2O)c(=O)n1
inactive: [15] | [6] | [8] | [9]
active: [7] 62.2 µM

CCCc1ccccc1
inactive: [6] | [7]

OC(CCl)CCl
inactive: [10] | [6] | [7]

OCCNCCO
inactive: [6] | [7]

NC(=O)N1c2ccccc2C=Cc2ccccc21
inactive: [15] | [6] | [7]

C=CN1CCCC1=O
inactive: [6] | [7]

CCCCCCCCCCCCCCO
inactive: [6] | [7]

CCCCCCOC(=O)CC(CC(=O)OCCCCCC)(OC(=O)CCC)C(=O)OCCCCCC
inactive: [10] | [6] | [7]

NC(=O)N(O)[C@@H]1COc2cc(OCc3ccccc3)ccc21
inactive: [6] | [7] | [8] | [9]

CCCCCOC(C)=O
inactive: [6] | [7]

O=C(O)[C@H](O)[C@@H](O)C(=O)O
inactive: [10] | [6] | [7] | [8] | [9]

CCCCCCCC1CCC(=O)O1 (stereo unspecified)
inactive: [6] | [7]

O=C(O)CO
inactive: [6] | [7]

CC(C)CC(C)O (stereo unspecified)
inactive: [6] | [7] | [8]

OC[C@H]1O[C@@](CO)(O[C@H]2O[C@H](CO)[C@@H](O)[C@H](O)[C@H]2O)[C@@H](O)[C@@H]1O
inactive: [6] | [7] | [9]

CC(=O)c1ccccc1
inactive: [6] | [7]

Cn1cc[nH]c1=S
inactive: [6] | [7]

CCc1ccc(O)c(C(C)(C)C)c1
inactive: [15] | [6] | [7]

O=S1(=O)CCCO1
inactive: [6] | [7]

CCc1cccc(CC)c1N
inactive: [5] | [6] | [7]

COCc1nnc(-c2ccc[n+]([O-])c2)n1-c1c(Cl)c(Cl)cc2[nH]c(=O)c(=O)[nH]c12
inactive: [6] | [7] | [8]

O=C(O)c1ccc2c(c1)nc(C(=O)NC1CCN(C3CC3)CC1)n2Cc1cc(-c2ccc(Cl)s2)on1
inactive: [6] | [7] | [8] | [9]

OC(Cn1cncn1)(Cn1cncn1)c1ccc(F)cc1F
inactive: [6] | [7]

CCOC(N)=O
inactive: [15] | [6] | [7]

CCCCOC(=O)c1ccccc1
inactive: [5] | [6] | [7]

c1ccc2ncccc2c1
inactive: [6] | [7]

O=C1CN(N=Cc2ccc([N+](=O)[O-])o2)C(=O)N1
inactive: [6] | [7]

Cn1c(=O)c2[nH]cnc2n(C)c1=O
inactive: [7] | [8] | [9]

O=C(O)c1cccc(C(=O)O)c1
inactive: [6] | [7] | [8] | [9]

CC1(C)C(=O)N(Cl)C(=O)N1Cl
inactive: [6] | [7]

NC(N)=O
inactive: [6] | [7]

O=C(NO)C1(NS(=O)(=O)c2ccc(Oc3ccc(F)cc3)cc2)CCOCC1
inactive: [6] | [7]

CC(C)c1nnc2ccc(-c3ocnc3-c3cc(F)ccc3F)cn12
inactive: [6] | [7] | [8] | [9]
